Reference: article PMC4336329 (PLoS ONE, 2015)
Screen size: about 310,000 compounds; about 14,000 (4.5%) showed an effect of 50% or more. Effects have a minus sign here. For the sample, strong results were picked, then their nearest neighbours and some compounds at random.

Each compound was assayed against human ether-à-go-go-related gene (hERG) potassium channel (human, UniProt Q12809) (assay: primary screen, population patch clamp on CHO cells stably expressing hERG; higher = less effect of the substance).
Sequence of human ether-à-go-go-related gene (hERG) potassium channel (Q12809 whole entry, looked up): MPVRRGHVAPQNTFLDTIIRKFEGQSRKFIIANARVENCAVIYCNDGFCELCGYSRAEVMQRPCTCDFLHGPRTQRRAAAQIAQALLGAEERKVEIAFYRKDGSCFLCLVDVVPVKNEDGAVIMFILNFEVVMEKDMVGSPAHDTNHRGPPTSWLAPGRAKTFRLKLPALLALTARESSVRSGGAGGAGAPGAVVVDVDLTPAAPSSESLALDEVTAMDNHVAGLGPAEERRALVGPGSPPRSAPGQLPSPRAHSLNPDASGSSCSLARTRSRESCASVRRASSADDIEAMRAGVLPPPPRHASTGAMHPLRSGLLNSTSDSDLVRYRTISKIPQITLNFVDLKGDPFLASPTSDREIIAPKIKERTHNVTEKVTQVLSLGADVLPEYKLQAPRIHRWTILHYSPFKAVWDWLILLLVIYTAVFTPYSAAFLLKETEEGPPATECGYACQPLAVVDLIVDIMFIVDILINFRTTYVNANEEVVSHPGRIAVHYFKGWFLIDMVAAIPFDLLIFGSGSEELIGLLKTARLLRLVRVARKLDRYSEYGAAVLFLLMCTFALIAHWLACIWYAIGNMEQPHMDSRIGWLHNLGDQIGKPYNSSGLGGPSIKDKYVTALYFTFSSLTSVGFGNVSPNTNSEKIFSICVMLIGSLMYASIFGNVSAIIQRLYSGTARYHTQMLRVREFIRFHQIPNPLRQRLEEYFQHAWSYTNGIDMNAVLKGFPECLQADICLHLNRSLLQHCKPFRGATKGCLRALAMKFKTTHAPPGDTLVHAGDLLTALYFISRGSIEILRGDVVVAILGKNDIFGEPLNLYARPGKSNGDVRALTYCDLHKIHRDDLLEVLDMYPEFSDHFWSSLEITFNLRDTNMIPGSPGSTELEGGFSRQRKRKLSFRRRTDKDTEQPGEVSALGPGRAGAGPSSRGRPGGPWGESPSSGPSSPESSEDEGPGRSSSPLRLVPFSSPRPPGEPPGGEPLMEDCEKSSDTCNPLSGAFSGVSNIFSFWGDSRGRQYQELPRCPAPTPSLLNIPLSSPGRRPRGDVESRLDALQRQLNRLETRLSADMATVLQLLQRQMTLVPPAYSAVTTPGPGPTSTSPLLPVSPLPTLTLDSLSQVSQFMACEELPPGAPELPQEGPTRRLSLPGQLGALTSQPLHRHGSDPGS
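Note: peak tail current of the secondary pulse compared with the same well before compound.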

Structure (SMILES)	hERG current change (%, negative = inhibition) at 10uM
CN(CC(=O)Nc1ccc(N2CCOCC2)cc1)CC(=O)Nc1cccc(C#N)c1	-13.9%
CCOC(=O)C1CCCN(C(=O)c2sc3nc(-c4ccc(OC)cc4)cn3c2C)C1 (stereo not shown)	-55.4%
O=C(c1ccccc1)c1ccc(OC(=O)N2CCCC2)cc1	-11%
N#Cc1ccc(S(=O)(=O)N2CCC(C(=O)N3CCN(Cc4ccc5c(c4)OCO5)CC3)CC2)cc1	-74.2%
COc1ccccc1N1CCN(CCN(C(=O)C2CCCCC2)c2ccccn2)CC1.O=C(O)/C=C\C(=O)O	-27.4%
COC(=O)c1ccc(/C=N\NC(=O)CC(=O)NCCc2ccccc2)cc1	19.8%
COc1ccc(C(=O)/C=C/NCc2ccc(F)cc2)cc1OC	-65%
CCCNC(=O)C1CCN(S(=O)(=O)c2cccc3nonc23)CC1	-3.97%
CCCCc1nc2ccccc2n1CC(=O)NN	16.3%
c1cnc(-c2noc(CN3CCN(C4CCCC4)CC3)n2)cn1	18.7%
CCC(C)NC(=O)CSc1nc2ccccc2c(=O)n1CCCN1CCCCC1 (stereo not shown)	-13.8%
COc1ccccc1C(=O)N(Cc1ccccc1)c1ccc(C)cc1	-2.96%
CCC1(c2ccccc2)NC(=O)N(CC(=O)Nc2cc(Cl)ccc2N2CCOCC2)C1=O (stereo not shown)	-11.2%
Nc1ccc(C(=O)Nc2cccc(NC(=O)c3ccc(N)cc3)c2)cc1	17.7%
C[N+]1=C(/C=C/Nc2ccccc2)C(C)(C)c2ccccc21.[O-][Cl+3]([O-])([O-])[O-]	-81.8%
CCOC(=O)c1[nH]c2ccccc2c1N=C(C)N(CC)CC	-54.7%
Cc1ccc(C(=O)N/C(=C/c2ccc(-c3ccc([N+](=O)[O-])cc3)o2)C(=O)NCCCN(C)C)cc1	-73.7%
COCCCNC(=S)Nc1ccc(OC(F)F)cc1C	7.74%
Cc1occc1C(=O)N1CCN(c2ccc([N+](=O)[O-])cc2)CC1	-77.7%
COc1cc(C(=O)OC2C[C@H]3CC[C@@H](C2)N3C)ccc1O (stereo partly shown)	-7%
CCOc1ccc(NC(=O)[C@@H](NC(=O)c2ccccc2)[C@@H](C)CC)cc1	2.26%
O=C(Nc1ccc(C(=O)NCCCN2CCN(c3ccc(F)cc3)CC2)cc1)C1=CSCCO1	-54%
CC(C)CC(NS(=O)(=O)c1cccc(C(=O)O)c1)C(=O)O (stereo not shown)	44.6%
O=C(COc1ccc2ccccc2c1)N1CCN(C(=O)c2cccnc2)CC1	-25%
CCOCCOc1nc(C)cc(C)c1S(=O)(=O)c1ccccc1C	-4.15%

Structure (SMILES)	hERG current change (%, negative = inhibition) at 10uM
COC(=O)c1c(C)n(Cc2ccccc2)c2ccc(O)cc12	14.8%
O=C(c1cccs1)N1CCC(N2CCN(c3ccccc3)CC2)CC1	-51.2%
O=C(NCC(=O)N1CCN(C(=O)c2ccco2)CC1)c1cccc(Cl)c1	-48.6%
c1ccc2c(c1)c1ccccc1n1c(-c3ccc4c(c3)OCO4)nnc21	3.9%
C/C(=N\NC(=O)COc1ccc(C(C)(C)C)cc1)c1ccc(N2CCOCC2)cc1	5.99%
Cc1ccn2c(C(=O)N/N=C\c3cccs3)c(C)nc2c1	-7.56%
CCCCN(C(=O)c1ccc2ccccc2c1)c1c(N)n(CCCC)c(=O)[nH]c1=O	8.11%
COc1ccccc1CN(CC(=O)NCc1ccc(F)cc1)C(=O)c1csnn1	-35.3%
COc1cc(C(=O)NC2CC(C)(C)Cc3c2cnn3-c2ccccc2)cc(OC)c1OC (stereo not shown)	8.92%
Cc1nc2cc(NS(=O)(=O)c3cccc(F)c3)ccc2s1	7.97%
Cc1nn(-c2ccc([N+](=O)[O-])cc2)c(N)c1-c1ccccc1	-19.1%
c1nc(N2CCCC2)c2[nH]cnc2n1	-3.15%
O=C1c2ccccc2NC2(CCCC2)N1N=C1CCCC1	-12.2%
COc1ccccc1Nc1c2c(nc3ccc(N)cc13)CCCC2	-72.4%
O=C(c1ccccc1Oc1ccccc1)N1CCN(c2ccc(F)cc2)CC1	-33.9%
CCN(c1ccccc1)S(=O)(=O)c1ccc(C(=O)N(CCCN(C)C)c2nc3c(C)cccc3s2)cc1.Cl	-34.7%
CCN1CCN(C(=O)C2COc3ccccc3O2)CC1 (stereo not shown)	-7.48%
COc1cc(OC)cc(C(=O)NCCCCNC(=O)c2cc(OC)cc(OC)c2)c1	4.94%
CCn1c(=O)c2sccc2n(Cc2ccc(C)cc2)c1=O	26%
CN(C)Cc1c(O)ccc2occ(C(=O)c3ccc(F)cc3)c12	-69.6%
NC(=O)CCCn1c(C(=O)c2cc(Cl)c(N)c(Cl)c2)c2ccc([N+](=O)[O-])cc2[n+]1[O-]	-30.9%
CC(=O)c1cccc(CN2CCC(C(=O)Nc3cccc(-c4ccn[nH]4)c3)CC2)c1	-3.45%
CC(C)(C)c1ccc(/C=C2/SC(N3CCCC3)=NC2=O)cc1	-51.1%
O=C(Nc1cccc(-c2cccc(Cl)c2)c1)C1CCN(CC2CCOC2)CC1 (stereo not shown)	-77.2%
COc1ccccc1-c1coc2c(CN3CCOCC3)c(O)ccc2c1=O	8.17%

Structure (SMILES)	hERG current change (%, negative = inhibition) at 10uM
CCN(CC)S(=O)(=O)c1cc(NC(=O)CSc2nc3c(cc2C#N)C(=O)CC(C)(C)C3)ccc1C	4.51%
Cc1ccc(C)c(S(=O)(=O)N2CCN(C(=O)CNC(=O)c3ccc4ccccc4c3)CC2)c1	-28.1%
O=C(NC(=S)Nc1cc(Cl)ccc1N1CCOCC1)c1ccc(-c2cccc(Cl)c2)o1	8.91%
Cc1ccc2cccc(Oc3ncnc4scc(-c5ccc(Cl)cc5)c34)c2n1	3.87%
O=C(Nc1ccc(C(=O)NCCCN2CCN(c3ccccc3)CC2)cc1)C1=CSCCO1	-38.2%
Fc1ccc2c(c1)C1C=CCC1C(c1cc3c(cc1Br)OCO3)N2 (stereo not shown)	4.83%
NC(=O)COC(=O)CC12CC3CC(CC(Br)(C3)C1)C2	24.6%
Cc1ccc(-c2csc(=S)n2CC(=O)OCC(=O)NC(C)C(C)C)cc1 (stereo not shown)	3.12%
COc1ccc(C)cc1NC(=S)N1CC(C)OC(C)C1 (stereo not shown)	-11.5%
CCn1nnc(NC(=O)c2ccc(-c3ccc(Cl)cc3)o2)n1	-53.5%
CC(C)=CCN1CCN(Cc2cccnc2)CC1CCO (stereo not shown)	-1.24%
O=S(=O)(/N=C(/c1ccccc1)N1CCOCC1)c1ccc(F)cc1	23.7%
CC(C)c1ccc[n+](-c2nc([O-])sc2C=O)c1	14.7%
CCc1cccc(CC)c1NC(=O)COC(=O)Cc1ccsc1	21.2%
CC(C)C(C(=O)NC1CCCCC1)N(CC1CCCO1)C(=O)CNS(=O)(=O)c1ccc(F)cc1 (stereo not shown)	-7.17%
CC(NC(=O)COC(=O)c1ccc(N(C)C)cc1)c1ccccc1 (stereo not shown)	3.44%
O=C(O)/C=C\C(=O)O.c1ccc(C(OCCN2CCN(c3ncccn3)CC2)c2ccccc2)cc1	-65.9%
C(=N\N1CCN(c2ccccn2)CC1)/c1ccccn1	13.5%
O=C(Cn1cc(C(=O)C2CCCCC2)c2ccccc21)NCC1CCCO1 (stereo not shown)	-14.8%
CCOC(=O)C1CCCN(CCC(=O)Nc2ccc(Br)cc2)C1.Cl (stereo not shown)	-66.7%
CCCc1[nH]n(-c2ccc([N+](=O)[O-])cc2)c(=O)c1C=NCCCn1ccnc1	-76.4%
Cc1ccc(S(=O)(=O)NC(C)(C)CSc2nncn2N)cc1	9.75%
O=C(c1cccc(S(=O)(=O)N2CCCC2)c1)N1CCN(c2ccccc2F)CC1	-18.1%
N#Cc1ccccc1NC(=S)Nc1ccc(F)cc1	16.2%
CC(=O)Nc1ccc(S(=O)(=O)NNC(=O)c2cccc(Cl)c2)cc1	8.3%

Structure (SMILES)	hERG current change (%, negative = inhibition) at 10uM
Cl.ON=C1c2cc(OCCN3CCCCC3)ccc2-c2ccc(OCCN3CCCCC3)cc21	-58.1%
Cc1cc(CN(C)C(=O)C2CCC(=O)N(CCc3cccc(F)c3)C2)on1 (stereo not shown)	9.94%
CCOc1ccc(NS(=O)(=O)c2ccc(OC)c(NC(=O)c3ccc4c(c3)OCCO4)c2)cc1	-2.7%
O=C(Nc1ccc(Cc2ccncc2)cc1)c1cc([N+](=O)[O-])ccc1N1CCOCC1	-39%
Cc1c(CCC(=O)O)c(=O)oc2cc(OCc3ccccc3F)ccc12	27.4%
CNC(=O)c1nn(-c2ccccc2)ccc1=O	-1.51%
COc1ccc(/C=N/Nc2cc(C)nc3c(C)cccc23)cc1	-57.5%
Cc1ccc(CN2CCN(Cc3cccn3-c3nccs3)CC2CCO)cc1 (stereo not shown)	-77.3%
CCN1CCCC(OC(=O)Nc2ccccc2)C1 (stereo not shown)	2.47%
Cc1cccc(Oc2ccc(N)cc2)c1	-12%
Cc1ccc2nc(Br)c3c(c2c1)OC(CBr)C3 (stereo not shown)	-33.6%
COc1ccc(CCC(=O)Nc2ccc(S(=O)(=O)N3CCCC3)cc2)cc1OC	-11.8%
Cc1ccc(C)c(-n2c(SCC(=O)NCC3CCCO3)nnc2-c2ccoc2C)c1 (stereo not shown)	6.82%
COc1cc(-c2noc(C)c2C#CCO)cc(OC)c1OC	6.47%
CCCCCCC(=O)N/N=C/c1ccc(Br)cc1	1.25%
COCCN1CCN(Cc2cn(C)nc2-c2cccc(Cl)c2)CC1	-15.7%
CCOc1ccc(C2C3=C(CC(C)(C)CC3=O)N(CC(=O)O)C3=C2C(=O)CC(C)(C)C3)cc1OCC	5.47%
Cc1ccc(S(=O)(=O)N(CC(=O)Nc2cccnc2)c2cccc([N+](=O)[O-])c2)cc1	-56.6%
CCOc1ccc(/C(O)=C2/C(=O)C(=O)N(CCN(C)C)C2c2ccccc2)cc1Cl (stereo not shown)	-5.2%
O=C1CN(C(=O)COc2ccc(F)cc2Br)c2ccccc2N1	-29.9%
O=C(NCc1ccc2c(c1)OCO2)c1ccc(CS(=O)(=O)c2cccc(C(F)(F)F)c2)o1	-24.2%
Cc1nn(C(=O)c2cccc([N+](=O)[O-])c2)c(C)c1Sc1ccccc1	7.61%
CC(=O)N(C)c1ccc(N2CCOCC2)c2c1C(=O)c1ccccc1C2=O	-0.974%
CCOc1ccc(Nc2ccc3nonc3c2[N+](=O)[O-])cc1	10.6%
Cn1c(=O)c2c(nc(SCCN3CCOCC3)n2Cc2ccc(F)cc2)n(C)c1=O	-56%
